# Sampled rows, rich in hits. Any-hit rate of the full collection: about 3.1%.
# MLL AF4-AF9 inh = inhibitors of human MLL-AF4/AF9 interaction; P42568; AlphaScreen, biotin-AF4 peptide binding to FLAG-AF9; inhibition, % at 10 µM; actives 0.47% (n = 350,000); AID 651704;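 active means every replicate reaching a set inhibition limit, whatever the replicate mean, cut at about 25% in these data; inconclusive means mean inhibition reaches that limit but some replicates miss it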;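 further: 0% = plate neutral control median and 100% = total signal loss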
# RAD54 branch = RAD54 (human) branch migration inhibition. Q92698. RAD54 Holliday junction branch migration, FAM/BHQ fluorescence. inhibition, % at 10.4 µM. actives 0.14% (n = 360,000);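 active means mean normalized replicate activity at least 40 and at least half of replicates scoring 40 or more; inconclusive means only one of the two criteria met; inactive means mean below 40 and under half of replicates reaching 40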;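 further: 0% = median of neutral control wells and 100% = median of positive control wells; inhibitors cause a drop in the FAM fluorescence signal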
# Target sequence (Q92698 whole entry, looked up): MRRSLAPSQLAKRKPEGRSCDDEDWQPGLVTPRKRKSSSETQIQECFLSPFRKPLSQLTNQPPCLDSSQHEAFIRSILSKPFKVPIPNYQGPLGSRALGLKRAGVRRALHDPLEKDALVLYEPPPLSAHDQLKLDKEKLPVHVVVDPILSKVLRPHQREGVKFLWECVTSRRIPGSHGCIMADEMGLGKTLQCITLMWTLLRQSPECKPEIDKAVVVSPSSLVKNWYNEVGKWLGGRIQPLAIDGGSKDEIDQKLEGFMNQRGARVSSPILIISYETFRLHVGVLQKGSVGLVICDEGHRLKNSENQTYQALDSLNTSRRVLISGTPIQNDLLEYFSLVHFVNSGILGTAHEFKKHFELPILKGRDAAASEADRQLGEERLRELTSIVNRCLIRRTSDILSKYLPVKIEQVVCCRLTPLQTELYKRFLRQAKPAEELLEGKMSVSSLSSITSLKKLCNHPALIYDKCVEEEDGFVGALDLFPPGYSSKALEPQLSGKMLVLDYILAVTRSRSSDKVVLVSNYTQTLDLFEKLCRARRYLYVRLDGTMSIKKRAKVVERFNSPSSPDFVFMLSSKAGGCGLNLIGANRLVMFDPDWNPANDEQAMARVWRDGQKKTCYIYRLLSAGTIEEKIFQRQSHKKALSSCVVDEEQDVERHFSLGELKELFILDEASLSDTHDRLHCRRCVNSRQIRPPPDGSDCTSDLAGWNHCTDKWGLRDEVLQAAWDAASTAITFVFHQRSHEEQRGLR
# INS-1E GSIS act = GLuc luminescence reporter in INS-1E cells, primary screen for activators of glucose-dependent secretion of insulin; actives 0.61% (n = 370,000); INS-1E GLuc reporter insulin secretion, 2-3 h; AID 743287; activation, % at 16.6 µM;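 active means lowest replicate activation of at least 40%, so every replicate reaches that level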;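 further: 0% = median of neutral control wells and 100% = median of IBMX positive control wells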
# RAD52 anneal inh = RAD52 (human) annealing inhibition. P43351. recombinant RAD52 DNA annealing, FRET fluorescence. inhibition, % at 18.7 µM. actives 0.46% (n = 360,000). AID 651710;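 active means every replicate showing at least 50% inhibition; inconclusive means mean inhibition at least 50% but not in every replicate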
# dFosB activator = enhances mouse delta FosB homodimer DNA binding; P13346; purified delta FosB, TAMRA-CDK5 oligo fluorescence polarization; percent of positive-control signal above neutral wells; activation, % at 25 µM; actives 0.99% (n = 340,000);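 active means mean activation above about 17%, with every replicate also reaching it, limit read from the data, passing the limit was not always enough; inconclusive means only one of the two conditions met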
# DENV2 CPE = protects cells from dengue virus 2 cytopathic effect. AID 651640. DENV2-infected cells, cytopathic effect rescue, plate reader. CPE inhibition, % at 9.99 µM. actives 1.7% (n = 350,000); in the data active means CPE inhibition above about 20%, passing the limit was not always enough; inconclusive means no clear call, values can overlap the other calls; tested in BHK-21 cells;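 further: 0% = median of neutral control wells and 100% = median of positive control wells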
# AlphaScreen intf = interferes with the AlphaScreen assay signal; shares compounds with MLL AF4-AF9 inh; AlphaScreen interference counter-screen, signal luminescence; AC50, µM (highest dose often 12 µM), for inactives: at the highest dose activity change, negative = inhibition; actives 45% (n = 530); cut-off not given, nearly all actives have AC50 up to about 14 µM
# RAD52 DNA ctr = DNA binding artifact in RAD52 counter-screen. actives 8% (n = 1,000). Salmon sperm DNA/acridine orange FP displacement. AC50, µM. AID 652128. shares compounds with RAD52 anneal inh;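 active means fitted half-maximal concentration for signal loss at or below twice the highest dose tested, in every separate run, actives reach about 64 µM in these data; inconclusive means runs disagree, or flat partial signal loss, or poor fit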
# * hit, by the source's call; i = inactive; u = inconclusive; x = no result given; ! = not confirmed by another sample.
SMILES,MLL AF4-AF9 inh,RAD54 branch,INS-1E GSIS act,RAD52 anneal inh,dFosB activator,DENV2 CPE,RAD52 DNA ctr,others
CCOc1ccc(C(C)=O)cc1Cn1ccsc1=N,6,12,19,64*,-3,7,i,
N#Cc1cccc(-c2ccc([C@H]3[C@H](CO)N4CCCCN(C(=O)Cc5cccnc5)C[C@@H]34)cc2)c1,-4,2,2,-13,x,6,x,
c1ccc(C2(N3CCCCC3)CCCCC2)cc1,x,-12,39,-1,-6,14,x,
COc1ccc2c(c1OC)C(=O)O[C@H]2[C@@H]1c2cc3c(cc2CCN1C)OCO3,2,0,2,-8,1,4,x,
CC=Cc1ccc2n(c1=O)C[C@H]1[C@H](CO)[C@@H](C(=O)OC)[C@@H]2N1CC1CCCC1 (mixture of isomers),-3,x,-3,-3,x,u,x,
CC12CNCC(C)(CNC1)C2O (stereo unspecified),10,26,1,57*,3,-5,i,
CC(C)N1CCN(c2ccc(O)cc2)CC1,-7,19,-2,83*,-4,2,i,
OC12ONC(c3ccccn3)C1N1CCC2CC1 (stereo unspecified),0,19,12,80*,-2,1,i,
CC(C)N1C(=O)/C(=C/C=C/c2ccco2)C(=O)N(Cc2ccco2)C1=O,x,-35,-34,x,-15,x,x,
CN(C)c1ccc(/C=C/C=C/c2sc3ccccc3[n+]2C)cc1,61*,14,-52,63*,u,-9,u,AlphaScreen intf=3.7µM*
COc1ccc(OCC(=O)N2CCN(C(C)C)CC2)cc1,x,6,x,x,-3,x,x,
O=C(O)[C@@H]1[C@@H](CO)[C@@H]2Cn3c(ccc(-c4ccncc4)c3=O)[C@H]1N2S(=O)(=O)c1ccccc1F,-3,-11,1,x,x,x,x,
O=C(Cc1ccccc1)N1CC2(C1)[C@H](c1ccccc1)[C@H](CO)N2Cc1cccc(Cl)c1,3,x,-16,-32,x,4,x,
CC=Cc1ccc2n(c1=O)C[C@H]1[C@H](CO)[C@@H](C(=O)OC)[C@@H]2N1C(=O)CC (mixture of isomers),0,6,29,-8,x,7,x,
Cc1cc(N2CCNC[C@@H]2C)ccc1N1CC[C@@H](O)C1,x,x,x,96*,x,11,i,
C[C@]12CCC3[C@@H](CC[C@H]4C[C@@H](O)CC[C@]34C)C1CCC2=O (stereo partly specified),0,-16,1,-7,-11,-5,x,
Clc1ccc2sc(C3CCNCC3)nc2c1,-17,4,-10,56*,0,11,i,
COc1c2c(cc3c1OCO3)CCN(C)C2,-2,-10,-10,-8,-1,-1,x,
Cc1[nH]c2ccccc2c1C1=CCNCC1,38*,2,-10,65*,6,-4,i,
CN1OC[C@@H]2CN[C@H](c3ccccc3Br)C[C@@H]21,-1,8,-13,-30,2,u,x,
Cc1cc(Cl)ccc1C(=O)C1CCCN(Cc2ccon2)C1 (stereo unspecified),2,x,8,-8,-2,5,x,
COC(=O)[C@@H]1[C@@H](CO)[C@@H]2Cn3c(ccc(C4=CCCCC4)c3=O)[C@H]1N2C(=O)Cc1ccccn1,0,-3,10,-10,x,4,x,
O=C(O)[C@@H]1[C@@H](CO)[C@@H]2Cn3c(ccc(-c4ccncc4)c3=O)[C@H]1N2C(=O)C1CCCC1,-13,x,16,-34,x,0,x,
Nc1ccc(CC2=NCCN2)cc1,7,x,0,84*,-1,38*,63µM*,
COc1cc2c(cc1OC)-c1c3c(cc4c1[C@@H](C2)N(C)CC4)OCO3,20,104*,3,100*,11,-4,i,
SMILES,MLL AF4-AF9 inh,RAD54 branch,INS-1E GSIS act,RAD52 anneal inh,dFosB activator,DENV2 CPE,RAD52 DNA ctr,others
COc1cc2c(cc1OC)-c1c(OC)c(OC)cc3c1C(C2)N(C)CC3 (stereo unspecified),14,62*,-14,71*,-8,-2,i,
NCCc1cc(O)c(O)cc1O,7,-3,x,90*!,-74,-3,i,
Oc1ccc(-[n+]2c(-c3ccccc3)cc(-c3ccccc3)cc2-c2ccccc2)cc1,u,12,-59,60*,-2,-1,i,
CCOC(=O)c1c(C)n(Cc2ccccc2)c2ccc(OCC(O)CNC(C)(C)C)cc12 (stereo unspecified),19,22,18,52*,1,0,i,
C/C=C/c1ccc(C2[C@@H]3CN(Cc4cccc(F)c4)C[C@H]2N3)cc1 (stereo partly specified),11,x,0,38,x,u,x,
O=C([O-])c1ccc(-[n+]2c(-c3ccccc3)cc(-c3ccccc3)cc2-c2ccccc2)cc1,18,14,-48,57*,-10,-7,i,
CN1CC[C@@H]2CN[C@H](c3ccccc3Br)C[C@@H]21,x,x,17,71*,x,5,i,
